Reference: PubChem BioAssay
Active and inactive are the calls of the source.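 The calls were made as follows, unless noted: active = compound raises insulin release from rat beta cells at 5 mM glucose, no numeric limit stated; inactive = the rest.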

Key:
[1] = Wnt pathway potentiators raising nuclear beta-catenin – imaging, WNT3A-conditioned medium, mouse C2C12, NPC library, primary screen (AID 1117326; in the data active = nuclear beta-catenin stimulation mostly above about 4.2%, no sharp cut-off; inactive = mostly below about 10%; also: reference of the scale not given here); conditions: stronger effect = higher value
[2] = stimulators of insulin release from INS-1E, primary screen, cell-based, 5 mM glucose, NPC library (AID 1117329); conditions: rat INS-1E insulin secretion, at 10 µM, stronger effect = higher value; also: reference of the scale not given here
[3] = growth inhibition of GSK3B-pretreated HCT116 cells – cell-based, CellTiter-Glo, 0.2 to 20 µM (AID 1117336;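 active = compounds lowering colon cancer cell viability after pretreatment blocking the GSK3B kinase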); conditions: HCT116 viability after GSK3B inhibitor, at 20 µM, stronger effect = higher value
[4] = inhibition of endothelial tube formation, primary screen, imaging, VEGF stimulated, CD31 staining, tube area, NPC library (AID 1117340;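 active = compound that reduces growth-factor-driven endothelial tube area in a mixed cell culture, no cutoff stated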); conditions: VEGF-stimulated ADSC/ECFC co-culture, at 10 µM, stronger effect = higher value
[5] = GLP1 release stimulators, primary, NCI-H716, NPC library (AID 1117341;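 active = compound raises GLP1 secretion from the human gut endocrine cells, with no numeric limit stated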; also: reference of the scale not given here); conditions: NCI-H716 cells, at 10 µM, stronger effect = higher value
[6] = HCT116 colon cancer cell growth inhibition, primary screen, CellTiter-Glo luminescence, NPC library (AID 1117342;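 active = compounds that lower survival of HCT116 colon cancer cells in the luminescence readout, no numeric limit stated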); conditions: at 20 µM (top of the series)
[7] = reduced SW480 viability measured with CellTiter-Glo, NPC library, primary (AID 1117343;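 active = compounds that lower viability of the colon cancer cells in the luminescence readout, with no numeric limit stated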); conditions: CellTiter-Glo luminescence; at 20 µM (top of the series)
[8] = NPC library primary testing for decreased DLD-1 cell viability via CellTiter-Glo (AID 1117346;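 active = compounds that lower survival of DLD-1 colon cancer cells in the luminescence readout, no cutoff given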); conditions: DLD-1 viability, CellTiter-Glo luminescence; at 20 µM (top of the series)
[9] = target: 6-phosphogluconate dehydrogenase, decarboxylating (Homo sapiens) (UniProt P52209); experiment: inhibition of human phosphogluconate dehydrogenase – biochemical, recombinant enzyme, NADPH absorbance, primary screen (AID 1159550;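 active = at least 20% inhibition of 6-phosphogluconate dehydrogenase activity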); conditions: recombinant 6PGD, NADPH absorbance 341 nm; at 10 µM; stronger effect = higher value
Chain of 6-phosphogluconate dehydrogenase, decarboxylating (Homo sapiens) (P52209 whole entry, looked up): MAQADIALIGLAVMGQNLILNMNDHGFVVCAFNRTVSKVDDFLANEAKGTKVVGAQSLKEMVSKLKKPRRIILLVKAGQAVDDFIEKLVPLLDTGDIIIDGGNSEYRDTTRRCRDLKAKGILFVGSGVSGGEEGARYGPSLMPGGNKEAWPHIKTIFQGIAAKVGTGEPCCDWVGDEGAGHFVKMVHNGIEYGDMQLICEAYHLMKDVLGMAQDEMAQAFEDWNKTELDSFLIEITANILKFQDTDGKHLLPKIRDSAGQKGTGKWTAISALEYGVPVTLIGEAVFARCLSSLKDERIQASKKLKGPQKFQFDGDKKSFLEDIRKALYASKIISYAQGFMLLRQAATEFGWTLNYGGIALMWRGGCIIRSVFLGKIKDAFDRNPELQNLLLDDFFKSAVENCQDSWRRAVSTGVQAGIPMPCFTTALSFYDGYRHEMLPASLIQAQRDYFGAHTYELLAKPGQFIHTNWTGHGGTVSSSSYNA

SMILES | nuclear beta-catenin stimulation ([1]; at 10 µM) | nuclear beta-catenin stimulation ([1]; stimulation, at 2 µM) [%] | insulin secretion stimulation [2] | viability decrease [3] | tube area decrease [4] | GLP1 secretion stimulation [5] | inhibition of viability [6] | viability decrease (inhibition) [7] | viability decrease (inhibition) [8] | inhibition [9]
CN1CCN(C(c2ccccc2)c2ccccc2)CC1 | -2.3% (inactive) | -0.3 | 5.5% (inactive) | -48% (inactive) | 22.5% (inactive) | 2.2% (inactive) | 7.1% (inactive) | 4.5% (inactive) | -11.9% (inactive) | -2.54% (inactive)
Cc1cc(-c2ccccc2)nnc1NCCN1CCOCC1 | 1.4% (inactive) | 0.5 | -1.9% (inactive) | -42.6% (inactive) | 6.8% (inactive) | 0.4% (inactive) | 6.4% (inactive) | 12.4% (inactive) | -6.5% (inactive) | 3.56% (inactive)
c1ccc(CN(CC2=NCCN2)c2ccccc2)cc1 | 3.4% (inactive) | 2.4 | 11.3% (inactive) | -68.5% (inactive) | 23.2% (inactive) | -1.9% (inactive) | 15.7% (inactive) | 22% (inactive) | 0.7% (inactive) | -4.52% (inactive)
COc1cc(C(=O)NCc2ccc(OCCN(C)C)cc2)cc(OC)c1OC | 9.2% (inactive) | 5.8 | 2.5% (inactive) | 19.5% (inactive) | 16.6% (inactive) | -2.4% (inactive) | -8.75% (inactive) | -11.4% (inactive) | -8.9% (inactive) | 10.5% (inactive)
O=C1c2ccccc2C(=O)c2c1ccc(O)c2O | 1.2% (inactive) | 0.3 | -2% (inactive) | 45.6% (inactive) | -9.9% (inactive) | -3.8% (inactive) | 9.2% (inactive) | 112% (active) | 65.7% (active) | 1.17% (inactive)
COc1cc(/C=C/C(=O)CC(=O)/C=C/c2ccc(O)c(OC)c2)ccc1O | 1.5% (inactive) | -2.5 | 1.35% (inactive) | 26.1% (inactive) | -1.2% (inactive) | -0.1% (inactive) | 11.9% (inactive) | -4.1% (inactive) | -7.3% (inactive) | 8.75% (inactive)
CCN(CC)CCNc1ccc(CO)c2sc3ccccc3c(=O)c12 | 63.7% (active) | 1.8 | 0.6% (inactive) | 24.4% (inactive) | 76% (active) | 10.2% (inactive) | 78.1% (active) | 74.7% (active) | 35.6% (inactive) | 7.31% (inactive)
C=C[C@@]1(C)CC(=O)[C@]2(O)[C@@]3(C)[C@@H](O)CCC(C)(C)[C@@H]3[C@H](O)[C@H](OC(C)=O)[C@@]2(C)O1 | 1.1% (inactive) | 0.6 | 3.6% (inactive) | -20.2% (inactive) | -41% (inactive) | 5% (inactive) | 17.1% (inactive) | 56.2% (active) | -16.6% (inactive) | 14.7% (inactive)
N=C(N)N | -1.9% (inactive) | 0.6 | 1.1% (inactive) | -1.8% (inactive) | 12.8% (inactive) | -1.2% (inactive) | 1.3% (inactive) | 1% (active) | -1.3% (inactive) | 0.391% (inactive)
Cn1c(=O)c2c(ncn2CC(O)CO)n(C)c1=O (stereo not given) | -0.1% (inactive) | 0.8 | 1.1% (inactive) | -2.9% (inactive) | -11.6% (inactive) | -0.3% (inactive) | 7.4% (inactive) | 12.3% (inactive) | 5.3% (inactive) | -4.2% (inactive)
O=C(O)CCC(=O)c1ccc(-c2ccccc2)cc1 | 4.2% (inactive) | 0.6 | 1.1% (inactive) | -13% (inactive) | 14.5% (inactive) | 0.1% (inactive) | 12.7% (inactive) | 13.6% (inactive) | 0.4% (inactive) | 8.67% (inactive)
Nc1c(Br)cc(Br)cc1CNC1CCC(O)CC1 (stereo not given) | 1.6% (inactive) | 0.3 | 4.7% (inactive) | 33.6% (inactive) | 20.4% (inactive) | -1.7% (inactive) | 34.3% (inactive) | 11.2% (inactive) | 14% (inactive) | -12.9% (inactive)
NC(N)=NS(=O)(=O)c1ccc(N)cc1 | 0.5% (inactive) | 0.1 | -1.4% (inactive) | 7.4% (inactive) | -2.9% (inactive) | 0.9% (inactive) | -10.1% (inactive) | 54.6% (active) | 5.6% (inactive) | -6% (inactive)
Nc1ccc(S(=O)(=O)Nc2nccs2)cc1 | 0% (inactive) | 0 | -1.1% (inactive) | -5.95% (inactive) | 18.7% (inactive) | -3.5% (inactive) | -3.5% (inactive) | 52.4% (active) | 12% (inactive) | 2.97% (inactive)
